Screens as filed in PubChem BioAssay.
The entries come from a sample that favours hits as a whole.
DT40 TDP1 CPT = DT40-hTDP1 cell growth loss with CPT; chicken DT40 Tdp1-/-;hTDP1 cells + 20 nM CPT, ATP luminescence, 48 h; 420,000 compounds, 12% hits; Potency, µM (highest dose often 46.2 µM), for the others: at the highest dose activity change, negative = growth inhibition, actives largely listed as inhibitors; further: potency means the concentration at half of the fitted maximal effect; nearly all actives have a fitted effect of over 55% in size
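Chicken DT40 Tdp1-/- cells complemented with human TDP1, 400 cells/well, exposed to compounds plus 20 nM camptothecin for at least 48 h at 37 C; viability read as ATP content by CellTiter-Glo luminescence.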
ALOX12 inh = ALOX12 (human) lipoxygenase inhibition | purified 12hLO, xylenol orange hydroperoxide absorbance | Potency, µM (highest dose often 108 µM), without a hit: at the highest dose activity change, negative = inhibition, usual class: inhibitors | 580,000 compounds, 1.1% hits | AID 1671190; further: potency means the concentration at half of the fitted maximal effect
Target sequence (P18054 whole entry, looked up): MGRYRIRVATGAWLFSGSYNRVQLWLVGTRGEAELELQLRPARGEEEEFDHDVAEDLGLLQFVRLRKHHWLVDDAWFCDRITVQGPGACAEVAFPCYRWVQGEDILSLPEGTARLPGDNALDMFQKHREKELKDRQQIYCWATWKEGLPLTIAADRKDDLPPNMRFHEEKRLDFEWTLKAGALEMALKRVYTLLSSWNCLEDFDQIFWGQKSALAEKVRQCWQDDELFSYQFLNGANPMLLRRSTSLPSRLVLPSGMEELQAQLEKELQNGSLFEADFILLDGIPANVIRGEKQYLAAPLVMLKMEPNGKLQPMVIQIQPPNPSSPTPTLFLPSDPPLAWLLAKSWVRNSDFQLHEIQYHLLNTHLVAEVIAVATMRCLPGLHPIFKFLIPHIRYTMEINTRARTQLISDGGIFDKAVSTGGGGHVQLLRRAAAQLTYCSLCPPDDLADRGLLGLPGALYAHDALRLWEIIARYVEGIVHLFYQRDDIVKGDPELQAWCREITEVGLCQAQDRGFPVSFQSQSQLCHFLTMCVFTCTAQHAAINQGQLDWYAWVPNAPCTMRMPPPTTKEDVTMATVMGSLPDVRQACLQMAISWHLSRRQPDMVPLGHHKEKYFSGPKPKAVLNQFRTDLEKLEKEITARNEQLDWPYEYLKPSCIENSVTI
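Hydroperoxide product was detected by ferrous iron/xylenol orange as the 573 to 405 nm absorbance ratio. Arachidonic acid at 40 uM (final) was turned over for 30 min at room temperature by 150 nM human 12hLO, pH 7.0 Hepes buffer, after 15 min compound preincubation.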
IL1B secr inh = inflammasome signaling inhibition, IL-1 beta readout. THP-1 LPS/ATP IL-1B secretion, AlphaLISA, 16 h; stronger effect = lower value. activity change, % at 57.5 µM. 360,000 compounds, 4.7% hits. AID 743279; in the data active means activity change below about -50%; inconclusive means mostly about -30% to -49%
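Secreted IL-1B measured by AlphaLISA bead assay after 16 h compound exposure of THP-1 cells; compounds (final up to 57.5 uM) added 1 h before LPS (250 ng/mL) and ATP (1.25 mM) stimulation; lower signal means less secretion.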
HT1080 IDH1KD tx = kills HT-1080 cells with IDH1 knockdown; 360,000 compounds, 2% hits; Potency, µM (series often up to 46.1 µM), inactives show at the highest dose activity, negative = toxicity, actives largely listed as cytotoxic; HT-1080 IDH1 knockdown viability, ATP luminescence, 48 h;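 further: potency means the concentration at half of the fitted maximal effect; 0% = DMSO wells and -100% = cell-free medium wells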
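Assay cells: HT-1080 with IDH1 knockdown, 750 per well, RPMI/5% FBS. Exposure: 48 h at 37 °C following 2 h pre-incubation. Read: CellTiter-Glo luminescence; fitted concentration-response, curve class assigned.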
DT40 TDP1 no CPT = qHTS for Inhibitors of human tyrosyl-DNA phosphodiesterase 1 (TDP1): qHTS in cells in absence of CPT; DT40 Tdp1-/- hTDP1 cells, no CPT, ATP luminescence, 48 h; Potency, µM (highest dose often 46.2 µM), for inactives: top-dose activity change, negative = growth inhibition, usual class: inhibitors; 420,000 compounds, 15% hits; further: potency means the concentration at half of the fitted maximal effect; nearly all actives have a fitted effect of over 55% in size
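No-CPT arm: Tdp1-/-;hTDP1 DT40 cells (400/well) plus compounds, incubated ≥48 hr at 37 °C. Readout CellTiter-Glo luminescence.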
HT1080-NT tox = kills 2HG-producing HT-1080-NT fibrosarcoma cells; 360,000 compounds, 1.6% hits; AID 686970; Potency, µM (highest dose often 46.1 µM), inactives show top-dose activity, negative = less viability, actives largely listed as cytotoxic; HT-1080-NT fibrosarcoma viability, CellTiter-Glo ATP luminescence, 48 h;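 further: NT is the 2HG producing partner of a matched IDH1 knockdown line; potency means the concentration at half of the fitted maximal effect; 0% = DMSO-treated cells and -100% = media-only wells without cells; nearly all actives have a fitted effect of over 55% in size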
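HT-1080-NT; 750 cells/well; 5% FBS RPMI; 48 h compound, 37 degrees C; CellTiter-Glo luminescence; curve fitting and curve-class assignment.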
* = called active by the depositor; [ ] = another dose, or the depositor's remark. Unless noted, the call rests on the fitted dose curve; in most records, active means well fitted curve in the direction sought with a large enough effect; inconclusive means small, poorly fitted or top-dose-only effect, or another doubt; inactive means no such curve, though single readings can be large; an effect the other way counts as inactive or inconclusive. Unless noted, on the % scale 0 is the no-effect control and ±100 the full control effect.

Cc1ccc(OCc2nc(C3CCN(C(=O)c4ccn[nH]4)CC3)no2)cc1 was read as ALOX12 inh 63%.
`COc1cc(C2NC(=S)NC3=C2CCc2ccccc23)cc(OC)c1OC` (stereo not given) gave DT40 TDP1 CPT -12%, ALOX12 inh inconclusive, IL1B secr inh 45, HT1080 IDH1KD tx 0%, DT40 TDP1 no CPT inconclusive and HT1080-NT tox 5%.
For Cc1nonc1C(=O)N/N=C/c1ccncc1 the results were DT40 TDP1 CPT 5%, ALOX12 inh -1%, IL1B secr inh 15, HT1080 IDH1KD tx 0%, DT40 TDP1 no CPT 10% and HT1080-NT tox 13%.
Screening C/C(CC(C)(C)c1ccccc1)=N\N=C(N)N returned ALOX12 inh 10%.
`COc1ccc(NC(=O)CN(C)C(=O)c2cccc(S(=O)(=O)N3CCN(Cc4ccccc4)CC3)c2)cc1` gave DT40 TDP1 CPT 18µM*, IL1B secr inh -17, HT1080 IDH1KD tx -24%, DT40 TDP1 no CPT 12µM* and HT1080-NT tox inconclusive.
`COc1cc2nc(N3CCCN(C)CC3)nc(NC3CCNCC3)c2cc1OC` gave DT40 TDP1 CPT 11µM*, HT1080 IDH1KD tx 12%, DT40 TDP1 no CPT 13µM* and HT1080-NT tox -4%.
Screening CC(C)(C)c1ccc(C2CC2C(=O)N/N=C\c2cc3ccccc3nc2Cl)cc1 (stereo not given) returned DT40 TDP1 CPT inconclusive, ALOX12 inh -7%, IL1B secr inh 8, HT1080 IDH1KD tx 4%, DT40 TDP1 no CPT 16µM* and HT1080-NT tox 9%.
For CCCCOc1ccc(C(=O)C(CN2CCOCC2)c2ccccc2)cc1 (stereo not given) the results were DT40 TDP1 CPT 13µM*, ALOX12 inh inconclusive, IL1B secr inh -98*, HT1080 IDH1KD tx 16µM*, DT40 TDP1 no CPT 15µM* and HT1080-NT tox 13µM*.
Cc1ccc(F)c(OCC(=O)c2ccc3c(c2)N(CCCC(=O)N2CCOCC2)C(=O)CO3)c1 was read as ALOX12 inh 33%.
`Cc1nn(C)c2c1c(C(F)(F)F)cc(=O)n2C(C)C(=O)NCc1ccccc1Cl` (stereo not given) gave DT40 TDP1 CPT -15%, ALOX12 inh -3% and DT40 TDP1 no CPT -5%.
`Cc1c(-c2nsc(NC(=O)c3cccc(F)c3)n2)nnn1-c1ccccc1C(F)(F)F` gave ALOX12 inh 0%.
For COCCc1noc([C@@H]2CC(F)(F)CN2C(=O)c2cc(C)no2)n1 the results were ALOX12 inh 36%.
Screening CCOc1cc(S(=O)(=O)NC2CCCCCC2)ccc1F returned DT40 TDP1 CPT 21µM*, ALOX12 inh 16%, IL1B secr inh 37, HT1080 IDH1KD tx -22%, DT40 TDP1 no CPT inconclusive and HT1080-NT tox -15%.
`Cc1ccc(NC(=O)c2ccc(N3C(=O)C4CC=C(Cl)CC4C3=O)cc2)cc1` (stereo not given) gave DT40 TDP1 CPT inconclusive, ALOX12 inh -17%, IL1B secr inh 8, HT1080 IDH1KD tx -5%, DT40 TDP1 no CPT 16µM* and HT1080-NT tox 0%.
CN(C)c1ccc(-c2cccc3nccn23)cc1 was read as DT40 TDP1 CPT inconclusive, ALOX12 inh -25%, IL1B secr inh 31, HT1080 IDH1KD tx inconclusive, DT40 TDP1 no CPT 15µM* and HT1080-NT tox -25%.
